# PubChem BioAssay AID488969 (Vanderbilt High Throughput Screening Facility, 2010)
# In all, about 110,000 compounds were measured (“z-score”: median about -0.1, highest 2% from about 2 on). Only a selection was taken, and the highest values are over-represented in it overall. The source made the active and inactive calls.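 How the source made its calls: active means z-score in the third read window above 3 or below -3; inactive means the rest.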
# Molecular target: Metabotropic glutamate receptor 8 (Rattus norvegicus) (UniProt P70579)
# Test: mGluR8 Gi/Go-coupled signaling modulation – cell-based, rat, thallium flux, HTS, primary screen (AID 488969)
# Conditions: HEK293 rat mGluR8, GIRK (G protein-gated inwardly rectifying potassium channel) thallium flux, FluoZin2; at 10 µM; stronger effect = higher value; submaximal glutamate (EC20) added with thallium
# Sequence of Metabotropic glutamate receptor 8 (Rattus norvegicus) (P70579 whole entry, looked up): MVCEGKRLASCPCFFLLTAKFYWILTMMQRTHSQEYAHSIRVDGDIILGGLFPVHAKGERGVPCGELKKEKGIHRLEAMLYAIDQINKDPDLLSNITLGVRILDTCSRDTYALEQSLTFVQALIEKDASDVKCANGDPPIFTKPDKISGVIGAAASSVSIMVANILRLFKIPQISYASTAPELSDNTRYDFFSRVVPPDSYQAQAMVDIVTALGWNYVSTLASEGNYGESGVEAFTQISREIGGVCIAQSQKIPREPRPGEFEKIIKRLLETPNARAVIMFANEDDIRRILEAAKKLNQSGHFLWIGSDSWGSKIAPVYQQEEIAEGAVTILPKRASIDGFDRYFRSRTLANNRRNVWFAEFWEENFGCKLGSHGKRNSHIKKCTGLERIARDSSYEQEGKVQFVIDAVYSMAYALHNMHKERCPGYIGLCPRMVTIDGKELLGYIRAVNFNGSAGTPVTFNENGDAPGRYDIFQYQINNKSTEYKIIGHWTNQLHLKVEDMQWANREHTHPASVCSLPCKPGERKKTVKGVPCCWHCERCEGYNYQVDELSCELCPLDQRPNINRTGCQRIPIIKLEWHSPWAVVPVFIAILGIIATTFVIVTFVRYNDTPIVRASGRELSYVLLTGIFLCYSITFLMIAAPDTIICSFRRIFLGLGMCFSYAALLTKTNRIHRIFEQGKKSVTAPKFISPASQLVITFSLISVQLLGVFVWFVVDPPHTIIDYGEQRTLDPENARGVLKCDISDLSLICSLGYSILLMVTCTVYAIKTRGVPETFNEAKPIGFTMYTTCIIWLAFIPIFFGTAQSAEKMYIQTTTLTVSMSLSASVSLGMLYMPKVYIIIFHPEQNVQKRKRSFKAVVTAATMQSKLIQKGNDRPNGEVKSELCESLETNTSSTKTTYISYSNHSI
row,SMILES,z-score
1,Fc1ccc(NC(=S)N2CCCCC2)cc1,0.208
2,Cc1cccc(NC(=O)NC(C)CCc2ccccc2)c1 (stereo not given),4.17 (active)
3,O=c1c2cc(Br)ccc2nc(-c2cccc(C(F)(F)F)c2)n1O,10.5 (active)
4,COc1c(C)cccc1C(=O)Nc1cc(-c2nn3c(C)nnc3s2)ccc1C,-1.6
5,COc1ccc(NC(=O)c2cccnc2SC)cc1S(=O)(=O)N1CCCCC1,-0.467
6,O=C(Nc1ccc(Br)cc1)C1CCC(=O)N1Cc1ccccc1Cl (stereo not given),4.3 (active)
7,Cc1ccc(CNC(=O)Cc2csc(Nc3nc(=S)[nH]c4ccccc34)n2)cc1,10.7 (active)
8,O=S(=O)(c1ccc2ccccc2c1)N1CCC(c2nc(-c3ccncc3)no2)CC1,0.107
9,O=C(/C=C/c1ccccc1)C1C(=O)c2ccccc2C1=O,4.21 (active)
10,O=C(NCCCN1CCC(Cc2ccccc2)CC1)C1CC(=O)N(C2CCCCCC2)C1 (stereo not given),1.25
11,COc1cccc(NC(=O)Nc2cccs2)c1,1.67
12,CC(=O)c1cccc(NC(=S)NC(=O)c2ccc(Cl)cc2)c1,-0.258
13,Cc1cc(Oc2ccc3ccccc3c2)nc(SCC(=O)c2ccccc2)n1,-0.14
14,O=C(NC(=S)N(Cc1ccccc1)Cc1ccccc1)c1ccccc1F,-1.15
15,COC(=O)C1=C(C)NC(=O)/C1=C\c1cccs1,-0.512
16,Cc1cccc(C(=O)NC(=S)N2CCN(C(=S)NC(=O)c3cccc(C)c3)CC2)c1,0.153
17,COc1cccc(-n2c(SCC(=O)N3CCCC3)nc3c([nH]c4ccccc43)c2=O)c1,-0.189
18,O=S(=O)(c1cccc(NC(=S)N2CCN(c3ccccc3)CC2)c1)C(F)F,-0.245
19,CC(C)(C)c1cc(NC(=O)COC(=O)c2ccc3c(=O)n4c(nc3c2)CCC4)n(-c2ccccc2)n1,-0.264
20,c1ccc2sc(Nc3nc4cc5c(cc4s3)OCO5)nc2c1,0.501
21,CCCC(=O)Nc1cc(-c2nnc(OC)c3ccccc23)ccc1N1CCOCC1,-0.445
22,O=C(COc1ccccc1)Nc1nnc(-c2ccc3c(c2)CCCC3)o1,1.27
23,O=C(COC(=O)C12CC3CC(CC(C3)C1)C2)Nc1nc2c(F)c(F)c(F)cc2s1,-0.635
24,Cc1ccc(-c2cc(C(=O)N3CCCC3)no2)cc1,-0.457
25,CCOC(=O)C1C(=O)C=C(/C=C/c2ccccc2)CC1c1ccc(Cl)cc1 (stereo not given),-0.123
26,O=C(NCCc1ccncc1)C12CC3CC(CC(C3)C1)C2,0.467
27,Fc1ccc2nc(Nc3nc4c(F)cc(F)cc4s3)sc2c1,6.16 (active)

row,SMILES,z-score
1,Oc1ccccc1N1CCN(c2ncccn2)CC1,0.0492
2,O=C(O)C1C2C=CC(C2)C1C(=O)NCCc1ccccc1 (stereo not given),-0.122
3,COc1cccc(-c2ccc(=O)n(CC(=O)Nc3cc4c(cc3NC(C)=O)OCCO4)n2)c1,2.05
4,CCC(C)NC(=O)CN1C(=O)CC(C)(C)S(=O)(=O)c2ccccc21 (stereo not given),4.26 (active)
5,O=S(=O)(c1ccccc1Cl)N1CCCC(c2nc(-c3cccnc3)no2)C1 (stereo not given),2.62
6,Cc1cccc2sc(NC(=O)C3CCCO3)nc12 (stereo not given),-0.212
7,CC1(C)N=C(N)NC(Nc2ccc(Br)cc2)=N1,-0.00115
8,COc1ccc(NC(=S)NCCc2ccc(Cl)cc2)c(OC)c1,0.319
9,COc1ccc(NC(=O)CCCn2c(=S)[nH]c3ccccc3c2=O)cc1,-0.514
10,CN(C)/C=C1\C(=O)Nc2ccccc21,-0.00898
11,CCOP(=O)(OCC)C(Nc1ccccn1)c1ccc(F)cc1 (stereo not given),-0.18
12,Cc1ccc(C)c(OCC(=O)NCCN(C)C)c1,0.356
13,Cc1ccc(S(=O)(=O)NC(CC(C)C)C(=O)NCc2ccco2)cc1 (stereo not given),0.0163
14,CCOC(=O)c1sc(/N=C/c2c(C)[nH]n(-c3ccccc3)c2=O)c(C#N)c1C,-0.156
15,Cc1ccc(S(=O)(=O)N2CCN(C)CC2)cc1-c1nnc2c3ccccc3c(C)nn12,9.27 (active)
16,Cc1cccc(/C=N/n2c(-c3ccncc3)n[nH]c2=S)c1,-0.531
17,CSc1nc(Sc2ccccc2)c2ccccc2n1,4.56 (active)
18,CCCOC(=S)NC(=O)c1sc2ccccc2c1Cl,12 (active)
19,COc1cccc2sc(Nc3nc4ccc(NC(C)=O)cc4s3)nc12,-0.147
20,CCCCN1C(=S)SC(C)(C)C1/[N+]([O-])=C/c1cccnc1 (stereo not given),-0.00445
21,O=C(c1cccs1)N(C(=O)c1cccs1)c1ccc(Br)cn1,2.26
22,Clc1ccc(C(c2ccccc2)N2CCNCC2)cc1 (stereo not given),2.16
23,CCCc1ccc(OCC(O)CN2CCN(c3ccccc3)CC2)cc1 (stereo not given),-0.0136
24,O=[N+]([O-])c1cccc(C(=Nc2ccc(Cl)cc2)NO)c1,-0.259
25,Cn1c(=O)[nH]c(=O)c2c1nc(NC1CCCCC1)n2Cc1ccccc1,0.331
26,Cc1ccc(-n2c(Cc3cccn3C)nnc2SCC(=O)N2CCN(c3ccccc3)CC2)cc1,-0.835
27,CCn1c(O)c(N=NC(=O)CNc2cccc(C)c2)c2ccccc21,1.4

row,SMILES,z-score
1,COc1ccc(-c2nnn(CCc3nn[nH]n3)n2)cc1,-0.103
2,CC(Sc1ccc(Cl)cc1)C(=O)Nc1ccc(S(=O)(=O)N2CCOCC2)cc1 (stereo not given),0.967
3,O=C(/C=C/c1cccs1)Nc1ccc(Br)cn1,-0.222
4,COc1ccc(OCC(O)Cn2c(Nc3ccccc3)nc3c2c(=O)n(C)c(=O)n3C)cc1 (stereo not given),-0.45
5,CC1Oc2ccccc2C=C1/C=N/NC(=O)c1ccccc1 (stereo not given),1.9
6,O=C(Nc1ccc(Cc2ccncc2)cc1)C1CCC(N2C(=O)C3C4C=CC(C5CC45)C3C2=O)CC1 (stereo not given),-0.424
7,O=C(NCCO)c1scc2c1OCCO2,0.107
8,Cc1nc2ccccc2c(=O)n1/N=C/c1ccccc1,-0.0985
9,CCC(C)(C)NC(=O)C(c1ccc(F)cc1)N(Cc1ccco1)C(=O)c1cnccn1 (stereo not given),3.05 (active)
10,CCCc1cc(=O)n2[nH]c(-c3ccc(Br)cc3)cc2n1,3.04 (active)
11,COc1ccc(-c2csc(Nc3ccc(S(N)(=O)=O)cc3)n2)cc1,-0.213
12,Cc1nonc1OCC(C)(COc1nonc1C)NC(=O)c1ccccc1,-0.133
13,CC1CCN(c2ccccc2NC(=S)NC(=O)c2cccs2)CC1,1.61
14,CCOC(=O)C1CCCN(C(=S)Nc2cccc(Cl)c2C)C1 (stereo not given),-0.429
15,C[C@H](NC(=O)c1ccccc1Cl)C(=O)OCC(=O)N1CC2(C)CC1CC(C)(C)C2 (stereo not given in full),0.00588
16,Cn1nnc(NC(=O)c2cccc(OCc3ccccc3)c2)n1,-0.179
17,CC1CCN(C(=O)Cc2nn(C)c(=O)c3ccccc23)CC1,0.733
18,COC(=O)C1=CNC=C(C(=O)OC)C1c1ccccc1Cl,-1.54
19,CCOC(=O)c1cnc(SCC(=O)Nc2nnc(CC)s2)nc1N,0.763
20,CCc1cc(-c2n[nH]c(=S)n2Cc2ccccc2)cs1,0.464
21,O=C(NC1(C(F)(F)F)NC(=O)N(Cc2cccnc2)C1=O)c1ccc(F)cc1 (stereo not given),0.269
22,O=C1CCC2CCCCC2(O)O1 (stereo not given),-0.0285
23,CSc1nc(C)cc(C)c1S(=O)(=O)c1ccccc1C,-0.374
24,COc1ccc(S(=O)(=O)N(C)CC(=O)Nc2ccc3c(c2)OCO3)cc1,0.0177
25,CCOC(=O)Cc1csc(NC(=O)CSc2nc3sc(C(=O)O)c(C)c3c(=O)[nH]2)n1,0.0555
26,O=C(CSc1ccccn1)N1CCN(c2ccccc2)CC1,0.0291
27,OCCCN=c1cc(-c2ccccc2)oc2ccc(Cl)cc12,3.32 (active)

row,SMILES,z-score
1,Cc1ccc(-c2cc(-c3ccccc3[N+](=O)[O-])[nH]n2)c(O)c1,-0.292
2,O=C(NCC1CCCO1)C(c1cccs1)N(C(=O)c1ccc(-c2ccccc2)[nH]1)C1CCCC1 (stereo not given),-0.0712
3,C/C(=N\NC(=O)c1ccccc1C)c1cccc([N+](=O)[O-])c1,-0.192
4,O=c1[nH]c(CN2CCN(c3ccccc3)CC2)nc2ccccc12,0.214
5,CCOc1ccccc1C(=O)N(Cc1ccccc1)Cc1cc2cc3c(cc2[nH]c1=O)OCCO3,0.283
6,CCCn1c(C)cc(/C=C(\C#N)C(=O)OCC(=O)Nc2cc(OC)c(OC)c(OC)c2)c1C,-0.21
7,Cc1cc(NC(=O)CSc2nc(C3CC3)nc3sc4c(c23)CCC(C)C4)no1 (stereo not given),0.482
8,Cc1cccc(NC(=S)NN(Cc2ccccc2)c2ccccc2)c1C,-0.141
9,CCc1ccc(Nc2nnc(SCC(=O)N(C)CC(=O)Nc3ccccc3CC)s2)cc1,-0.439
10,O=C(O)C1C2C=CC(C2)C1C(=O)NCCc1ccncc1 (stereo not given),0.718
11,COC(=O)c1cnn2c(C(F)(F)F)cc(-c3ccccc3)nc12,-0.00832
12,S=c1[nH]cc(-c2ccc(Cl)cc2)n1-c1ccccc1,1.94
13,CCn1c(=S)[nH]c2cc(C(=O)OC)ccc2c1=O,7.77 (active)
14,C/C(CC(=O)Nc1cccc2c1CCCC2)=N\NC(=O)c1ccccc1N,2.22
15,OC1(c2ccc(OC(F)F)cc2)CSC(=Nc2cccnc2)N1C1CC1 (stereo not given),-0.02
16,O=C(Cc1ccccc1)N1CCN(C(=O)c2ccco2)CC1,-0.0691
17,CNC(=S)SCCOc1ccc(C)cc1,6.37 (active)
18,CCCCCn1c(=O)[nH]c2cc(C(=O)N3CCN(CC)CC3)ccc2c1=O,0.0715
19,Cc1cc2nc3c(c(=O)n2[nH]1)CCCC3,-0.219
20,CCOc1ccc(C(=O)OCCN(CC)CC)cc1,0.374
21,C/C(=N/NC(=O)c1ccc(O)cc1)c1cccc([N+](=O)[O-])c1,-0.369
22,COc1ccccc1NC(=S)NNC(=S)Nc1ccc(OC(F)F)cc1,-0.345
23,CCOC(=O)c1cc2c(nc1NC(=S)Nc1ccccc1)CC(C)(C)OC2,-0.292
24,S=C(NCC1CCCO1)Nc1ccc(Cl)cc1Cl (stereo not given),0.145
